Source: PubChem BioAssay (NCI)
About 79,000 compounds went through this panel and 15% of them were active in at least one assay; those are over-represented in the sample as a whole. No stated cut-off is given here; in the data, active means growth inhibition above about 70%; inactive means the rest.

Key:
[1] = NCI Yeast Anticancer Drug Screen. Data for the rad50 strain (AID 155);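 further: 0% = growth of vehicle-only cultures of the same strain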; details: S. cerevisiae rad50 strain growth inhibition; at 50.0 µM; hits give high values
Outline: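 A DNA repair-deficient yeast mutant serves as the test organism; compound-induced growth inhibition is calculated against vehicle-treated cells.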

[2] = NCI Yeast Anticancer Drug Screen. Data for the mec2-1 strain (AID 157); details: S. cerevisiae mec2-1 strain, at 50.0 µM, hits give high values
Outline: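 Using mec2-1 yeast: add compound, measure growth, express inhibition versus vehicle-treated cultures.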

[3] = NCI Yeast Anticancer Drug Screen. Data for the sgs1 mgt1 strain (AID 161);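 further: 0% = growth of cultures given vehicle only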; details: S. cerevisiae sgs1 mgt1 strain, at 50.0 µM, hits give high values
Outline: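 Growth of a repair-deficient yeast mutant was monitored after compound treatment and expressed as inhibition relative to vehicle-treated cultures.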

[4] = NCI Yeast Anticancer Drug Screen. Data for the cln2 rad14 strain (AID 165);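 further: 0% = growth equal to vehicle treated cultures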; details: S. cerevisiae cln2 rad14 strain, at 50.0 µM, hits give high values
Outline: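 Yeast strain cln2 rad14, bearing defects in cell cycle control and DNA repair, serves as the test system; values reflect growth inhibition compared with vehicle.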

[5] = NCI Yeast Anticancer Drug Screen. Data for the bub3 strain (AID 167); details: S. cerevisiae bub3 mutant strain, at 50.0 µM, hits give high values
Outline: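 Inhibition values come from growth of compound-treated mutant yeast normalised to vehicle-treated controls.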

[6] = NCI Yeast Anticancer Drug Screen. Data for the mlh1 rad18 strain (AID 175); details: S. cerevisiae mlh1 rad18 strain growth inhibition; at 50.0 µM; hits give high values
Outline: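 Steps: expose repair-defective yeast to compound; measure growth; express inhibition against vehicle-treated controls.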

Measured: growth inhibition

CC(O)C(O)C(O)C(O)C(/C=N/Nc1ccccc1)=N/Nc1ccccc1 (stereo not given)
inactive: [1] 3.75% | [2] -14% | [3] 8.1% | [4] -9.95% | [5] 0.25% | [6] 22.8%

COc1ccc(C(=O)C(C)CN2CCOCC2)cc1 (stereo not given)
inactive: [1] 68.1% | [2] 22.6% | [3] 40.5% | [4] 32.6% | [5] 52.8% | [6] 53.5%

O=C(c1ccccc1Cl)c1ccc2ccccc2c1C(=O)O
inactive: [1] 2.5% | [2] -0.55% | [3] -0.6% | [4] 6% | [5] -10% | [6] 2.95%

COC(=O)c1c(C)ccc(C)c1C(=O)c1c(C)cc(C)cc1C
inactive: [1] -14.6% | [2] 11.5% | [3] 5% | [4] -28.1% | [5] 24.3% | [6] 4.1%

CNC(=O)OCc1c(COC(=O)NC)c(-c2ccc(S(C)(=O)=O)cc2)n(C)c1C
inactive: [1] 49% | [2] -3.3% | [3] -16.2% | [4] 5.25% | [5] -10.1% | [6] -42%

Cc1cc(S(=O)(=O)/N=C(/NN)Nc2ccc(Cl)cc2)c(S)cc1Cl
inactive: [1] 22.6% | [2] 8.15% | [3] 19.9% | [4] 3.8% | [5] 27.5% | [6] 29.9%

CCCCOC(=O)CC(C(=O)OCCCC)N1CCNCC1 (stereo not given)
inactive: [1] -0.05% | [2] -9.95% | [3] -4.15% | [4] -50.6% | [5] -1.2% | [6] -3.1%

COCCOCCOCCC(=O)NC1CC2CCC1(C)C2(C)C (stereo not given)
inactive: [1] -10.5% | [2] -1.85% | [3] 8.2% | [4] -16.7% | [5] 23.7% | [6] 15.4%

C/C=C(\CC)C(C#N)O[Si](C)(C)C (stereo not given)
inactive: [1] 13.2% | [2] 4.4% | [3] 1.45% | [4] 6.5% | [5] 10% | [6] -24.6%

O=[N+]([O-])c1c(F)cc(F)cc1F
inactive: [1] -11% | [2] 5.75% | [3] -5.15% | [4] -19.9% | [5] 2.55% | [6] -6.65%

O=C(O)O.O=C(O)O.O=C(O)O.[Co]
inactive: [1] -9.35% | [2] 38.3% | [3] -2.75% | [4] -11.6% | [5] 8.65% | [6] -5.05%

N#Cc1cnn(-c2ccc(Br)cc2)c1N
inactive: [1] 11.4% | [2] 0.6% | [3] 3.1% | [4] -33.8% | [5] -7% | [6] 6.3%

CSc1cc(Cl)c(C)cc1S(=O)(=O)NC(=O)NNc1ccc(Cl)cc1
inactive: [1] 23.9% | [2] 11.2% | [3] 10.6% | [4] 7.55% | [5] -3.75% | [6] 51.6%

CC(=O)c1sc2c(c1OC(=O)c1ccco1)c(=O)n(-c1ccccc1)c(=S)n2-c1ccccc1
inactive: [1] 20.8% | [2] 18.2% | [3] 23.7% | [4] 25.6% | [5] 6.85% | [6] 33.9%

CN(N=O)C(=O)NCCSc1ncnc2nc[nH]c12
inactive: [1] 9.75% | [2] 13.1% | [3] -2.25% | [4] -108% | [5] -2.5% | [6] -17.2%

CCC(C(=O)O)C1=CCCCC1 (stereo not given)
inactive: [1] 15.7% | [2] -13.6% | [3] 16.2% | [4] 16.1% | [5] -14.2% | [6] 4.45%

O=S(=O)(Nc1ccnn1-c1ccccc1)c1ccc(NC(=S)Nc2ccccc2)cc1
inactive: [1] 34.1% | [2] 38.5% | [3] 46% | [4] 27.7% | [5] 56.4% | [6] 65.5%

CCOC(=O)C(NC(=O)c1ccccc1)C1NC(C(=O)O)C(C)(C)S1 (stereo not given)
inactive: [1] -23.1% | [2] 5.6% | [3] -5.1% | [4] -21.8% | [5] 0.8% | [6] 3.55%

O=P(O)(O)c1ccc(Oc2ccccc2)cc1
inactive: [1] -8.6% | [2] 1.35% | [3] -4.1% | [4] -22.2% | [5] 5.45% | [6] -2.85%

COC(=O)c1nnn(-c2cc(Cl)ccc2Cl)c1C(=O)c1ccc(OC)cc1
inactive: [1] -13.1% | [2] 3.8% | [3] -12.7% | [4] 53.7% | [5] 37.4% | [6] -3.25%
